# According to PubChem BioAssay AID588397 (National Center for Advancing Translational Sciences (NCATS), 2011):
# Screen size: about 1,300 compounds; about 1,000 (77%) were called active. Not shown: some 7% with an inconclusive outcome. So high a share suggests a set chosen from earlier hits. Some of the results follow. Values without a mark were called inactive. The call rests on the fitted dose curve; in most records, active means well fitted inhibition curve with a large enough effect; inconclusive means small, poorly fitted or top-dose-only effect; inactive means no such curve, though single readings can be large or run the other way.
# Experiment: qHTS of small molecules that selectively kill Giardia lamblia: Hit Validation.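 Further: viability measured as ATP content by luminescence so killing lowers signal; nearly all actives have a fitted effect of over 65% in size.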
# Details: Giardia lamblia trophozoite viability, dose-response; series mostly up to 38.3 µM; activity change, negative = killing: at the top concentration
# Description: Giardia lamblia is a human pathogen afflicting impoverished nations, and the most common cause of outbreaks of diarrhea in the United States. Giardia has been classified by the CDC as a category B bioterrorism organism. The favored anti giardiasis drugs in the US are metronidazole or tinidazole, compounds that have undesirable side effects. Moreover, increasing resistance to drug regimes and recurrence are a concern. It is thus clear that alternative drug treatments are needed.
# In a collaboration between the University of Maryland, College Park and the NIH Chemical Genomics Center, a bioluminescence Giardia viability assay based on the trophozoites' ATP content was developed. This assay is suitable for high throughput screening, and miniaturized the assay for compound screening in 1536-well plates. The goal of the project is to screen the Molecular Libraries Small Molecule Repository (MLSMR) for compounds that selectively kill Giardia trophozoites.
# NIH Chemical Genomics Center [NCGC]
# NIH Molecular Libraries Probe Centers Network [MLPCN]
# Assay Submitter (PI): Osnat Herzberg, University of Maryland, College Park, MD.
# 1. Dispense 2 ul/well media
# 2. Dispense 23 nl/well compounds
# 3. Dispense 4 ul/well Giardia trophozoites at a concentration of 100 cells/well
# 4. Incubate 48 hrs at 37 deg C anaerobically
# 5. Dispense 4 ul/well ATPLite 1-Step Luminescence assay kit
# 6. Incubate 15-30 min at room temperature
# 7. Read luminescence signal on ViewLux plate reader
# On the % scale 0 is the no-effect control and ±100 the full control effect; potency means the concentration at half of the fitted maximal effect.
SMILES,Potency,"activity change, negative = killing [%]"
c1ccc2c(c1)[I+]c1ccccc1-2,146 nM (active),
Cc1cccc(-n2c(/C=C/c3ccc([N+](=O)[O-])o3)nc3ccccc3c2=O)c1,1630 nM (active),
CCOC(=O)C1CCCN(c2ccc([N+](=O)[O-])c3nonc23)C1 (centres undefined),1160 nM (active),
O=[N+]([O-])c1ccc(O)c([N+](=O)[O-])c1,2310 nM (active),
Cc1ncc([N+](=O)[O-])n1CCOC(N)=O,3260 nM (active),
COc1ccc(CC2NCC(O)C2OC(C)=O)cc1 (centres undefined),1030 nM (active),
ClCCOCCCl,,-5.76
c1ccc2c(c1)[IH]c1ccccc1-2,460 nM (active),
COC(=O)c1nc(-c2ccc3c(n2)C(=O)C(N)=C(OC)C3=O)c(N)c(-c2ccc(OC)c(OC)c2O)c1C,2590 nM (active),
Cc1ccc(-c2nc3c(=O)n(C)c(=O)nc-3n(C)n2)cc1,103 nM (active),
Cc1nc2ccccc2c(=O)n1-c1cc([N+](=O)[O-])cc([N+](=O)[O-])c1,10300 nM (active),
C[C@H]1C[C@@H](C)C(=O)[C@@H]([C@H](O)CC2CC(=O)NC(=O)C2)C1,72.9 nM (active),
CCOc1ccc(-c2cc(C(=O)N3CCC4(CC3)OCCO4)c3ccccc3n2)cc1,7290 nM (active),
CC1CN(c2ccc([N+](=O)[O-])c3cccnc23)CC(C)N1 (centres undefined),1300 nM (active),
O=[N+]([O-])c1cc([As](=O)(O)c2ccc(O)c([N+](=O)[O-])c2)ccc1O,818 nM (active),
CN1CCCN(c2ccc([N+](=O)[O-])nc2)CC1,6500 nM (active),
CCCCn1c(=O)c(C(=O)NCc2ccccc2OC)c(O)c2ccccc21,,-4.32
CN1CCN(c2ccc([N+](=O)[O-])c3cccnc23)CC1,1030 nM (active),
COC12C(COC(N)=O)C3=C(C(=O)C(C)=C(N)C3=O)N1CC1C2N1C (centres undefined),5790 nM (active),
CCn1nc(/C=C/c2ccccc2)nc2c(=O)n(C)c(=O)nc1-2,146 nM (active),
Cc1nc2c(=O)n(C)c(=O)nc-2n(C)n1,259 nM (active),
CC1CC(C)(O)CC(C(O)CC2CC(=O)NC(=O)C2)C1=O (centres undefined),146 nM (active),
Fc1ccc(C2NCCc3[nH]cnc32)cc1 (centres undefined),,10.2
C[N+]12CCC(CC1)C(=C(c1ccccc1)c1ccccc1)C2,,-5.4
NN=C(N)N,,-24.8
C=CC1CN2CCC1CC2[C@@H](OC(=O)c1ccc(OC)cc1)c1ccnc2ccccc12 (some centres undefined),818 nM (active),
COc1ccc(OC(=O)N2C/C(=C/c3ccccc3)C(=O)/C(=C\c3ccccc3)C2)cc1,1160 nM (active),

SMILES,Potency,"activity change, negative = killing [%]"
COc1ccc(C[C@H]2NC[C@H](O)[C@H]2OC(C)=O)cc1,650 nM (active),
Cc1ccc(C(c2nnnn2Cc2ccccc2)N2CC=C(c3ccc(F)cc3)CC2)cc1 (centres undefined),,6.65
Cn1nc(-c2ccccc2)nc2c(=O)n(C)c(=O)nc1-2,163 nM (active),
COC(/C(C)=C/C=C/C(C)=C/c1coc(C)n1)C(C)C1CC(O)C2(C)OC2C=CC(C)C2CC(CC(=O)O2)CC2OC2C(=O)O1 (centres undefined),23.1 nM (active),
O=[N+]([O-])c1cc([As](=O)(O)O)ccc1O,5790 nM (active),
COC(=O)C12OCC34C(CC5C(C)=C(O)C(=O)CC5(C)C3C(O)C1O)OC(=O)C(OC(=O)/C=C(\C)C(C)C)C24 (centres undefined),579 nM (active),
CNC(=O)Oc1cccc(-c2cn3cc(Cl)ccc3n2)c1,2050 nM (active),
CN(C)C(=O)Oc1ccc(Br)c2ccccc12,,12.9
COC1/C=C/C=C(\C)Cc2cc(O)c(Cl)c(c2)N(C)C(=O)CC(OC(=O)C(C)C)C2(C)OC2C(C)C2CC1(O)NC(=O)O2 (centres undefined),460 nM (active),
COC(COC(N)=O)C1=C(N2CC2)C(=O)C(C)=C(N2CC2)C1=O (centres undefined),729 nM (active),
CC(C)(O)C1C2OC(=O)C1C1(O)CC3OC34C(=O)OC2C14C (centres undefined),,2.07
CC1CC(C)CC(C)C(O)C(C#N)=CC=CCC(C2CCCC2C(=O)O)OC(=O)CC(O)C(C)C1 (centres undefined),326 nM (active),
C[C@@H]1C[C@@H]([C@H](O)CC2CC(=O)NC(=O)C2)C(=O)[C@@H](C)C1,183 nM (active),
CC(=O)OC1(C)CC(C)C(=O)C(C(O)CC2CC(=O)NC(=O)C2)C1 (centres undefined),18.3 nM (active),
CC(=O)OC[C@]12CCC(C)=C[C@H]1O[C@@H]1[C@H](O)[C@@H](OC(C)=O)[C@@]2(C)[C@]12CO2,5160 nM (active),
NC(=O)c1cc(N2CC2)c([N+](=O)[O-])cc1[N+](=O)[O-],650 nM (active),
Cc1cc([N+](=O)[O-])c2ccccc2[n+]1[O-],206 nM (active),
CC1=C(N2CC2)C(=O)C(CO)=C(N2CC2)C1=O,115 nM (active),
O=c1c2ccccc2nc(/C=C/c2ccc(O)cc2)n1-c1cccc(O)c1,,-17.3
O=[N+]([O-])c1ccc(-c2ccccc2)c([As](=O)(O)O)c1,259 nM (active),
Cc1nnc2ccc(-c3cccc(C(F)(F)F)c3)nn12,,-28.2
O=c1c2ccccc2nc(/C=C/c2ccc([N+](=O)[O-])o2)n1-c1ccc(O)cc1,290 nM (active),
Cc1ncc([N+](=O)[O-])n1CCOc1nonc1N,1030 nM (active),
[Hg+][c]1ccccc1,4100 nM (active),
CN(c1ccccc1)c1ccc([N+](=O)[O-])c2nonc12,410 nM (active),
O=[N+]([O-])c1oc2ccc3ccccc3c2c1CCO,51.6 nM (active),
CC1Oc2cc3c(-c4c(O)cc(O)c5c(O)c6c(cc45)OC(C)C(C)C6=O)c(O)cc(O)c3c(O)c2C(=O)C1C (centres undefined),1030 nM (active),
